From PubChem
Shown is part of a subset that was picked to be rich in hits.
PTHR1 agonist – qHTS for PTHR1 Agonists: Primary Screen; HEK293 GP2 PTHR1 cells, GloSensor cAMP luminescence, 1 h; Potency, µM (series often up to 115 µM), hits mostly activators; 410,000 tested, 0.075% active; AID 743266, 2014; further: nearly all actives have a fitted effect of over 55% in size
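HEK-293-derived GP2 cells expressing PTHR1 and a GloSensor cAMP reporter, 3,000/well, plated overnight, given luciferin plus IBMX (each 0.5 mM as added) for 1 h at 37 °C, then compound for 1 h at 37 °C. Luminescence was read after 15 min at room temperature.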
RXFP1 antagonist – qHTS Assay for Antagonists of the Relaxin Receptor RXFP1; 350,000 tested, 0.59% active; activity change, negative = inhibition, % at 57.5 µM; Relaxin receptor 1 (Homo sapiens), Q9HBX9; HEK293-RXFP1, relaxin-stimulated cAMP HTRF, 30 min; hits give low values;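 active means activity change of -60% or lower, but not beyond a set lower limit; inconclusive means change between -60% and -40%, or beyond the set limit; inactive means change above -40%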
RXFP1 agonist – qHTS Assay for Agonists of the Relaxin Receptor RXFP1. Relaxin receptor 1 (Homo sapiens), Q9HBX9. HEK293T-RXFP1 cAMP TR-FRET, 30 min; response scale: percent of porcine relaxin response, buffer zero. Potency, µM (series often up to 57.5 µM), hits mostly activators. 370,000 tested, 0.3% active; further: nearly all actives have a fitted effect of over 60% in size
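cAMP rise read by TR-FRET after 30 min, 37C compound exposure (up to 58 uM) in RXFP1-transfected HEK293 cells with Ro 20174 present. EC50 from Hill-equation fits, with 29 nM porcine relaxin as 100% and buffer as basal.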
TCR act – Activators of T cell receptors: qHTS campaign. AID 504894, 2011. Potency, µM (titrated, usually from 9.22 µM), actives largely listed as activators. primary human leukocytes, anti-CD3, IL-2 HTRF, 48 h. 330,000 tested, under 10 active
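Using a-CD3 beads without co-stimulation, primary human leukocytes were exposed to compounds for 48 hr. An HTRF IL-2 kit measured the cytokine, with europium-to-d2 energy transfer producing emission at 665nm upon 320nm excitation.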
TSHR antagonist – Antagonists of the Thyroid Stimulating Hormone Receptor: HTS campaign | 330,000 tested, 0.2% active | Thyrotropin receptor (Homo sapiens), P16473 | TSHR-expressing cells, TSH-stimulated cAMP HTRF, 2 h; hits give low values | activity change, negative = inhibition, % at 11.5 µM;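 active means activity change below a set negative limit, meaning inhibition stronger than a set level, cut at about -70% in these data; inconclusive means activity change between two set negative limits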
Target sequence (P16473 whole entry, looked up): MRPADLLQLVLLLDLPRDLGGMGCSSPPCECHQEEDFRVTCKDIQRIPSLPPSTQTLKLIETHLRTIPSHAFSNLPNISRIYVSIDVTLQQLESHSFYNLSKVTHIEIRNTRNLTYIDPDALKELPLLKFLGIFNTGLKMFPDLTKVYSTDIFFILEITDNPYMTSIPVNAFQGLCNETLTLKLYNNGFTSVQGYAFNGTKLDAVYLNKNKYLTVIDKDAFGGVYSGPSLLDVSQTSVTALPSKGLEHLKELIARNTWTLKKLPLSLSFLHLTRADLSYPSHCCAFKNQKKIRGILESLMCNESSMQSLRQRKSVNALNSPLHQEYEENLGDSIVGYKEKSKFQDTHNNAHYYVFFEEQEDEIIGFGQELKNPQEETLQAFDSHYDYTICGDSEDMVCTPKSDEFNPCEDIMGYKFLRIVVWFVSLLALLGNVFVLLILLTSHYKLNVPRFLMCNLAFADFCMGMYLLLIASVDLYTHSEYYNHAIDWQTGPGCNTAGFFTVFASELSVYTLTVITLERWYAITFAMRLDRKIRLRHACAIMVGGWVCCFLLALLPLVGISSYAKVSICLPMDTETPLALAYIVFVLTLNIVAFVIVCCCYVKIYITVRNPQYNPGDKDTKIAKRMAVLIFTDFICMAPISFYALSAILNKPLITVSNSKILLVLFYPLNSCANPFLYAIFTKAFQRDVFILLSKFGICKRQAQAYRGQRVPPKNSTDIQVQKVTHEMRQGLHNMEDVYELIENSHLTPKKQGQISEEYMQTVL
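Freshly harvested TSHR cells receive pin-tooled compound, then EC80 TSH at 4nM final. After 2 hours at 37 deg C, antibody in lysis buffer and cAMP-d2 are added; 30 minutes at ambient temperature precede the HTRF read.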
NPSR antag – qHTS Assay for Antagonists of the Neuropeptide S Receptor: cAMP Signal Transduction. CHO-NPSR cells, cAMP TR-FRET, antagonist mode. Potency, µM (top dose mostly 38.3 µM), usual class: inhibitors. Q6W5P4. 220,000 tested, 1% active; further: nearly all actives have a fitted effect of over 50% in size
Each line names hits and unclear results; the compound was inactive in the other large screens. Unless noted, the call rests on the fitted dose curve; in most records, active means well fitted curve in the direction sought with a large enough effect; inconclusive means small, poorly fitted or top-dose-only effect, or another doubt; inactive means no such curve, though single readings can be large; an effect the other way counts as inactive or inconclusive.

CCN(CC)C(=O)Cn1cc(S(=O)(=O)Cc2cccc([N+](=O)[O-])c2)c2ccccc21	none (no result: NPSR antag)
Cc1cccc(C)c1OCCCn1ccnc1	TSHR antagonist -130 (no result: TCR act, NPSR antag)
Cc1nn(-c2ccccc2)c(Cl)c1/C=C1\SC(=S)NC1=O	TSHR antagonist -79, NPSR antag 10µM
Nc1ccn(Cc2ccccc2F)n1	TSHR antagonist -72
Cc1ccc(O)c(N=Cc2cc(Cc3ccccc3)cc([N+](=O)[O-])c2O)c1	RXFP1 antagonist inconclusive
Cc1cccc(-c2nc(C)c(CCNC(=O)C(=O)Nc3cccc(Cl)c3C)s2)c1	none (no result: RXFP1 antagonist, TCR act, TSHR antagonist, NPSR antag)
CCOc1ccc(NC(=O)C(C)Sc2nnc3cc(C)c4ccccc4n23)cc1 (centres undefined)	none (no result: TCR act, TSHR antagonist, NPSR antag)
CCCCN(CCO)c1ncnc2sc(-c3ccccc3)cc12	RXFP1 antagonist -65 (no result: NPSR antag)
CCOc1ccc(NC(=O)CC2C(=O)N(c3ccccc3)C(=O)N2CCc2ccc(OC)cc2)cc1 (centres undefined)	none (no result: RXFP1 antagonist, TCR act, TSHR antagonist, NPSR antag)
O=[N+]([O-])c1cc(Cc2ccccc2)cc(C=Nc2ccc(N3CCOCC3)cc2)c1O	RXFP1 antagonist -75, TSHR antagonist inconclusive
Cc1ccc(CNC(=O)Cc2c(C)c3c(cc(C)c4c(C)coc43)oc2=O)cc1	PTHR1 agonist 16µM (no result: TCR act, TSHR antagonist, NPSR antag)
CSc1cccc(NC(=S)N(CCCN2CCCC2)Cc2cccs2)c1	none
COC(=O)c1ccccc1N(C)S(=O)(=O)c1cc2c3c(c1)CC(=O)N3CCC2	none (no result: TCR act, TSHR antagonist, NPSR antag)
CCN(CC)P(=O)(Nc1ccccc1Br)c1ccc(N(C)C)cc1NC(=O)c1ccco1 (centres undefined)	NPSR antag 7.9µM
C[C@@H]1CC(=O)NN=C1c1ccc(NN=C(C#N)C#N)cc1	none (no result: PTHR1 agonist, RXFP1 agonist, TCR act, TSHR antagonist, NPSR antag)
O=C1NC(c2ccccc2)(c2ccccc2)C(=O)N1COP(=O)(O)O	none (no result: PTHR1 agonist, RXFP1 agonist, TCR act, TSHR antagonist, NPSR antag)
Cc1nc2c(c(=O)n1CCC1=CCCCC1)c1nc3ccccc3nc1n2/N=C/c1ccco1	NPSR antag 10µM
COc1ccc(N=C(C)C2=C(O)c3ccccc3C2=O)cc1	none (no result: RXFP1 antagonist)
CCOc1ccc(-n2ccnc2SCC(=O)Nc2ccc(OC)cc2OC)cc1	none (no result: TCR act, TSHR antagonist, NPSR antag)
CCOc1ccc(N=C(C)C2=C(O)c3ccccc3C2=O)cc1	RXFP1 antagonist -63
Cc1ccc(S(=O)(=O)N(Cc2ccccc2)c2ccccc2C(=O)N2CCCCC2)cc1	TSHR antagonist -78 (no result: NPSR antag)
COC(=O)c1cn(-c2ccccc2)nc1-c1ccc(OC)cc1	none
O=C(COC(=O)CNS(=O)(=O)c1ccc(Br)cc1Cl)NC1CCCC1	PTHR1 agonist inconclusive, RXFP1 antagonist -93 (no result: TSHR antagonist, NPSR antag)
CC(C)c1ccccc1-n1c(SCc2cc(=O)oc3ccc4ccccc4c23)nnc1-c1cccnc1	NPSR antag 10µM
CCN(CC)S(=O)(=O)c1ccc(NC(=O)Nc2cccc(C(F)(F)F)c2)cc1	NPSR antag 16µM
Cc1nc2c(C(=O)NCCC(C)C)c[nH]n2c(=O)c1Cc1ccccc1F	RXFP1 antagonist -101
Cc1ccc(CNC(=O)c2ccc3c(c2)NC(=O)C(N2CCOCC2)S3)cc1 (centres undefined)	RXFP1 antagonist -62
COCCn1cnc2c(c1=O)c1nc3ccccc3nc1n2/N=C/c1ccco1	none
O=C(Nc1ccc(N2CCN(C(=O)c3cccs3)CC2)cc1)c1ccc(F)cc1	RXFP1 antagonist -66 (no result: NPSR antag)
O=C(Nc1nc(-c2cccs2)cs1)c1ccc(S(=O)(=O)N2CCCCC2)cc1	none (no result: RXFP1 antagonist)
CCOc1ccc(-n2c(SCc3cc(=O)oc4cc(C)ccc34)nnc2-c2cccnc2)cc1	none
CC(C)(C)c1ccc(-c2cn(-c3ccc(Br)cc3)c3[n+]2CCCS3)cc1	NPSR antag 10µM
